Several values for one entry are separate records, joined by “and”; a condition that tells them apart may be missing. Equal entries are not always repeated. Results filed as inconclusive are left out. Entries that show only a call come without a potency. More than one record can exist for a structure, and the calls need not agree. Activity calls are given as the source filed them. Unless noted, calls come from the whole dose curve; as a rule, active = well fitted curve in the direction sought with a large enough effect in the repeat runs; inconclusive = weak or mixed curves; inactive = no such curve, though single readings can be large; an effect the other way counts as inactive or inconclusive.
What was measured:
[1] = Caspase-3/7 induction in CHO-K1 cells by small molecules, qHTS assay (AID 1346980); note: nearly all actives have a fitted effect of over 15% in size
How it was run: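 Wild-type CHO-K1 cells exposed to compounds for 17hr at 37 C, 5% CO2. Caspase-3/7 activity then measured by Caspase-Glo 3/7 luminescence after 30min at room temperature.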

[2] = Caspase-3/7 induction in HepG2 cells by small molecules, qHTS cell viability counter screen (AID 1346981); note: nearly all actives have a fitted effect of over 30% in size; note: potency is the fitted concentration of half-maximal effect
How it was run: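 Wild-type HepG2 cells, 2,000/well, settled 5 hr at 37 C, 5% CO2 before compound addition. Viability read by CellTiter-Fluor fluorescence, reagent added after 16 hr compound exposure, then 1 hr at 37C, in the same wells as the caspase read.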

[3] = molecular target: Nuclear receptor subfamily 1 group I member 2 (Homo sapiens) (UniProt O75469); experiment: Human pregnane X receptor (PXR) small molecule agonists, qHTS assay (AID 1346982); note: nearly all actives have a fitted effect of over 35% in size; note: potency is the fitted concentration of half-maximal effect
How it was run: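 PXR-Luc HepG2 reporter cells (CYP3A4-driven luciferase) in 5% charcoal-stripped FBS medium, plated 5 h before compound addition, then treated 24 h at 37C. Luciferase read by ONE-Glo luminescence after 30 min at room temperature.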

[4] = molecular target: Nuclear receptor subfamily 1 group I member 2 (Rattus norvegicus) (UniProt Q9R1A7); experiment: Rat pregnane X receptor (rPXR) activation by small molecules, qHTS assay (AID 1346983); conditions: rPXR luciferase reporter cells, One-Glo luminescence, 24 h; stronger effect = higher value; note: nearly all actives have a fitted effect of over 20% in size
How it was run: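 Cell-based rPXR activation assay: rPXR cells, 2,000 per well, rested 5hr at 37 C, then exposed to compounds in DMSO for 24 hr at 37 C. Luciferase activity read by One-Glo luminescence after 30 min at room temperature.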

[5] = molecular target: Cytochrome P450 2D6 (Homo sapiens) (UniProt P10635); experiment: Cytochrome P450 Family 2 Subfamily D Member 6 (CYP2D6) small molecule antagonists: luciferase reporter qHTS assay (AID 1671196); note: nearly all actives have a fitted effect of over 50% in size; note: potency is the fitted concentration of half-maximal effect; for activity change, negative = inhibition: series mostly up to about 120 µM
How it was run: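 Cell-free P450-Glo system: CYP2D6 with proluciferin substrate was pre-incubated with compound for 10 min, then reacted with NADPH regeneration for 1 h at room temperature. Luciferin product was detected after 20 min, and data were reported as relative luminescence units.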

[6] = molecular target: Cytochrome P450 2C19 (Homo sapiens) (UniProt P33261); experiment: Cytochrome P450 Family 2 Subfamily C Member 19 (CYP2C19) small molecule antagonists: luciferase reporter qHTS assay (AID 1671197); note: nearly all actives have a fitted effect of over 65% in size; note: potency is the fitted concentration of half-maximal effect; for activity change, negative = inhibition: series mostly up to about 120 µM
How it was run: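 Light output is proportional to CYP2C19 activity: proluciferin substrate is converted to luciferin, then detected by a luciferin detection reagent that also stops the 1 h, 37C NADPH-driven reaction. Ketoconazole serves as positive control.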

[7] = molecular target: Acetylcholinesterase (Homo sapiens) (UniProt P22303); experiment: Acetylcholinesterase (AChE) small molecule antagonists: colormetric cell-based qHTS assay (AID 1347395; calls by dose curve; note: nearly all actives have a fitted effect of over 30% in size; note: potency is the fitted concentration of half-maximal effect)
How it was run: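 Colorimetric readout: DTNB quantifies thiocholine from acetylthiocholine hydrolysed by endogenous AChE of SH-SY5Y cells (2,000/well, plated overnight). Compound pretreatment 30 min, substrate incubation 90 min, both 37 C.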

[8] = molecular target: Acetylcholinesterase (Homo sapiens) (UniProt P22303); experiment: Acetylcholinesterase (AChE) small molecule antagonists: enzyme-based qHTS assay (AID 1347397; calls by dose curve; note: nearly all actives have a fitted effect of over 55% in size; note: potency is the fitted concentration of half-maximal effect); conditions: Potency: AChE enzyme activity inhibition
How it was run: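 Recombinant human AChE (50 mU/mL) preincubated with compound 30 min at room temperature; acetylthiocholine plus DTNB then added, and thiocholine formation read colorimetrically after 10 min at room temperature. DMSO served as vehicle control.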

[9] = molecular target: Acetylcholinesterase (Homo sapiens) (UniProt P22303); experiment: Acetylcholinesterase (AChE) small molecule antagonists: fluorescence cell-based qHTS assay (AID 1347398; calls by dose curve; note: nearly all actives have a fitted effect of over 50% in size; note: potency is the fitted concentration of half-maximal effect); conditions: Potency: AChE activity
How it was run: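 SH-SY5Y cells (2000/well), attached overnight, incubated with compound 30 min at 37 C. Acetylthiocholine plus Thiolite Green then added for 40 min at room temperature. Thiocholine fluorescence (Ex/Em 490/520 nm) reports cellular AChE activity.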

[10] = molecular target: Acetylcholinesterase (Homo sapiens) (UniProt P22303); experiment: Acetylcholinesterase (AChE) small molecule antagonists: enzyme-based qHTS assay with human liver microsomes (AID 1347399; calls by dose curve; note: nearly all actives have a fitted effect of over 60% in size; note: potency is the fitted concentration of half-maximal effect); conditions: Potency: qHTS inhibition
How it was run: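 Recombinant human AChE (50 mU/mL in the enzyme mix) and human liver microsomes (0.25 mg/mL final) were preincubated with compound and NADPH (0.25 mg/mL final) for 30 min at 37 C. Acetylthiocholine/DTNB was then added; thiocholine was read colorimetrically after 10 min at room temperature.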

Sequence of Cytochrome P450 2D6 (Homo sapiens) (P10635 whole entry, looked up): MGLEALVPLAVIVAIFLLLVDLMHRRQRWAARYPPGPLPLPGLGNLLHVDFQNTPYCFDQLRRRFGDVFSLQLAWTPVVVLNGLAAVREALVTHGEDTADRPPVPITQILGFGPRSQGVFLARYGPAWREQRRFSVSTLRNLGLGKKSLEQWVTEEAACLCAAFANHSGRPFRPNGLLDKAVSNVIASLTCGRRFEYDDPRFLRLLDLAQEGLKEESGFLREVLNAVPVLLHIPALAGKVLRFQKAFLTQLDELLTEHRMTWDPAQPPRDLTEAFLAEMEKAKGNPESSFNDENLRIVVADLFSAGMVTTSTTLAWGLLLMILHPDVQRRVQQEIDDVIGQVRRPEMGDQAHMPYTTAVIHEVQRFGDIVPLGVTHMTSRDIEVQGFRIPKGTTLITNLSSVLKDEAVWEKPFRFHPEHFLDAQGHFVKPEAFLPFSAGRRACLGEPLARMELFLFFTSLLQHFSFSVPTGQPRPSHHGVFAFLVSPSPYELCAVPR
Sequence of Cytochrome P450 2C19 (Homo sapiens) (P33261 whole entry, looked up): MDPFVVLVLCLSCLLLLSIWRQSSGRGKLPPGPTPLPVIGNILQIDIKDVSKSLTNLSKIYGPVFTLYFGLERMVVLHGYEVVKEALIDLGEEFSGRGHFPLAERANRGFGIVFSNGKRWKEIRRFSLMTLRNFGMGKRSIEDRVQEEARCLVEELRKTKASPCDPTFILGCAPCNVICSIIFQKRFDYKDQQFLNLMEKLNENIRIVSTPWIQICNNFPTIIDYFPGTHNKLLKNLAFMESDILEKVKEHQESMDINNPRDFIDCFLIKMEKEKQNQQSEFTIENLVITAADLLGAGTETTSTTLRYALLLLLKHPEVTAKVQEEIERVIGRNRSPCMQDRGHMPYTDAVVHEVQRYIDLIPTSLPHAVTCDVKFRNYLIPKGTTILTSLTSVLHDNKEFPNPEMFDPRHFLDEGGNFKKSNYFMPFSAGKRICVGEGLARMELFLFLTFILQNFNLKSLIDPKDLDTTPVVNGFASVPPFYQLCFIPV
Sequence of Acetylcholinesterase (Homo sapiens) (P22303 whole entry, looked up): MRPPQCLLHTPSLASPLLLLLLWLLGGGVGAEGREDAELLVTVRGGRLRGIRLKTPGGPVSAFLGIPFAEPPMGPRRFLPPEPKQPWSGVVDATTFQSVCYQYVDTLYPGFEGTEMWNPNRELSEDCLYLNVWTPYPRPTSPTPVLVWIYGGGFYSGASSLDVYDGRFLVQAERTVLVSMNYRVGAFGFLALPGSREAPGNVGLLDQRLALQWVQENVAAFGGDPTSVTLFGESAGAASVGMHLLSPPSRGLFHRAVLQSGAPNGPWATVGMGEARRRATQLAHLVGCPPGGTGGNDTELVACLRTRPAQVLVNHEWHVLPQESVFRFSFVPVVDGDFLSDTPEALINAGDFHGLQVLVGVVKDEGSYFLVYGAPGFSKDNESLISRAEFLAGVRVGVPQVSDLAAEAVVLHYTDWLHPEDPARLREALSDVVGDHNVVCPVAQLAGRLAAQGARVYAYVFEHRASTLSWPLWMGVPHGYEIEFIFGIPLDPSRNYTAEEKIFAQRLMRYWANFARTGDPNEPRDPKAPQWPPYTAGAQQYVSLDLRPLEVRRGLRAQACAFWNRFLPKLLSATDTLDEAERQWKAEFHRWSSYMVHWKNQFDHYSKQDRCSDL
Sequence of Nuclear receptor subfamily 1 group I member 2 (Homo sapiens) (O75469 whole entry, looked up): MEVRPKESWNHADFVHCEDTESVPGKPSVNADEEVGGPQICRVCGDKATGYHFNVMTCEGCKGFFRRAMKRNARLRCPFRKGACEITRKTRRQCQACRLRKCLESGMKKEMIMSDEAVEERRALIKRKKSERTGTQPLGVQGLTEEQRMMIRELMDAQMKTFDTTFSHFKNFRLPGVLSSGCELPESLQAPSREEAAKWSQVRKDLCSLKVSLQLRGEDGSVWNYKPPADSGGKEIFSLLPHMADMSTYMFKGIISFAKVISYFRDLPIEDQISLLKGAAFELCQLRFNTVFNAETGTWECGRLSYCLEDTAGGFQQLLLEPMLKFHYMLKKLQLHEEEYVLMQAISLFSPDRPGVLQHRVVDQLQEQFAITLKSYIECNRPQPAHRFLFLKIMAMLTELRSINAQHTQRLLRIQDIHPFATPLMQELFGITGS
Sequence of Nuclear receptor subfamily 1 group I member 2 (Rattus norvegicus) (Q9R1A7 whole entry, looked up): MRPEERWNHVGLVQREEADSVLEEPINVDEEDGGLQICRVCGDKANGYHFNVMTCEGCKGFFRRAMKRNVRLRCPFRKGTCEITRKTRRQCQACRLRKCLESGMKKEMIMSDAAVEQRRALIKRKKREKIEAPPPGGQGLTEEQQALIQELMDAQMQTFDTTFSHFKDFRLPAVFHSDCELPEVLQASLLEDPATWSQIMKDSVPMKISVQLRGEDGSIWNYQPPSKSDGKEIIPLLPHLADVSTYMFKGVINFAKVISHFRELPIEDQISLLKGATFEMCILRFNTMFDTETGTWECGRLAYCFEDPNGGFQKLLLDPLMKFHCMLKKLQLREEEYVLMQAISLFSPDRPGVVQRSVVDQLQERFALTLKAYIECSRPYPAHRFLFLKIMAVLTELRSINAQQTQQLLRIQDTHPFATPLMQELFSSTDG

Compound	outcome [1]	Potency [2]	Potency [3]	max activation [4]	Potency [5]	Potency [6]	Potency [7]	Potency [8]	Potency [9]	Potency [10]	activity change, negative = inhibition [6]
OC(O)C(Cl)(Cl)Cl	inactive	inactive	inactive	-1.41% (inactive)	inactive	inactive					
Clc1ccc(Cl)cc1	inactive	4.32 µM (active) and inactive	1.93 µM (active) and inactive	-1.7% (inactive)	inactive	inactive	inactive	inactive	inactive	inactive	
COC(=O)NS(=O)(=O)c1ccc(N)cc1	inactive	inactive	inactive		inactive	71.3 µM (active) and inactive	inactive	inactive	inactive	inactive	
O=Cc1cccc(Oc2ccccc2)c1	inactive	inactive	inactive		inactive	16 µM (active) and 71 µM (active)	inactive	inactive	inactive	inactive	
CCNc1nc(NC(C)C)nc(SC)n1	inactive	inactive	54.8 µM (active) and 24.3 µM (active)		inactive		inactive	inactive	inactive	inactive	
CNC(=O)Oc1ccccc1OC(C)C	inactive	inactive	inactive		inactive	inactive	2 µM (active) and 2.24 µM (active)	3.18 µM (active) and 3.17 µM (active)	798 nM (active) and 1.59 µM (active)	22.5 µM (active) and 22.4 µM (active)	
Cc1cc(Cl)ccc1O	inactive	inactive	inactive		19.4 µM (active) and 12.6 µM (active)		inactive	inactive	inactive	inactive	
Cc1ccc([N+](=O)[O-])cc1C	inactive	inactive	inactive		inactive	inactive	inactive	inactive	inactive	inactive	
C[C@]12CC[C@H]3[C@@H](CC[C@@]45O[C@@H]4C(O)=C(C#N)C[C@]35C)[C@@H]1CC[C@@H]2O	inactive	inactive	inactive	-0.29% (inactive)	inactive	inactive	inactive	inactive	inactive	inactive	
CC(C#N)CCC#N (stereo not given)	inactive	inactive	inactive		inactive	inactive	inactive	inactive	35.2 µM (active) and inactive	inactive	
[O-][Cl+2]([O-])O	inactive	inactive	inactive		inactive	inactive	inactive	inactive	inactive	inactive	
CN1C(=O)CN=C(c2ccccc2)c2cc(Cl)ccc21	inactive	inactive									
CCCCCCCCCl	inactive	inactive	63.1 µM (active) and inactive		inactive	inactive	inactive	inactive	inactive	inactive	
CC(C)(C)C(O)(CCc1ccc(Cl)cc1)Cn1cncn1 (stereo not given)	inactive	inactive	27.6 µM (active) and 9.69 µM (active)		28.6 µM (active) and 35.6 µM (active)	640 nM (active) and 448 nM (active)	inactive	inactive	inactive	inactive	
O=[N+]([O-])c1ccc([As](=O)(O)O)cc1	inactive	inactive	inactive	-0.802% (inactive)	inactive	inactive	inactive	inactive	inactive	inactive	
C=C(C)CCl	inactive	inactive	inactive		inactive		inactive	inactive	inactive	inactive	3.29% [at 10.5 µM] (inactive)
BrCCBr	inactive	inactive	inactive		43.6 µM (active) and inactive	69.1 µM (active) and inactive	inactive	inactive	inactive	inactive	
c1cc2c3c(cccc3c1)CC2	inactive	inactive	inactive		inactive	45.9 µM (active) and inactive	36.5 µM (active) and inactive	inactive	inactive	inactive	
Nc1ccc(Cc2ccc(N)cc2)cc1	inactive	inactive	60.1 µM (active) and inactive		inactive	35 µM (active) and inactive	inactive	inactive	inactive	inactive	
CC1OC(C)OC(C)O1 (stereo not given)	inactive	inactive	inactive	-1.58% (inactive) and 0.0541% (inactive)	inactive	inactive	inactive	inactive	inactive	inactive	
c1ccc2c(c1)oc1ccccc12	inactive	inactive	inactive		inactive	40.5 µM (active)	inactive	inactive	inactive	inactive	
c1ccc2c(c1)Oc1ccccc1O2	inactive	inactive	inactive		inactive	inactive	inactive	inactive	inactive	inactive	

Compound	outcome [1]	Potency [2]	Potency [3]	max activation [4]	Potency [5]	Potency [6]	Potency [7]	Potency [8]	Potency [9]	Potency [10]	activity change, negative = inhibition [6]
CC(Oc1ccc(Cl)cc1Cl)C(=O)O (stereo not given)	inactive	inactive	inactive		inactive	35.7 µM (active)	inactive	inactive	inactive	inactive	
CCCCCOC(=O)c1ccccc1C(=O)OCCCCC	inactive	inactive	inactive		inactive	11.2 µM (active) and 7.96 µM (active)	inactive	inactive	inactive	inactive	
O=c1n(Cl)c(=O)n(Cl)c(=O)n1Cl	inactive	inactive	inactive	0.0046% (inactive)	inactive	inactive	inactive	inactive	inactive	inactive	
C=CCO	inactive	inactive	inactive		inactive	inactive	inactive	inactive	inactive	inactive	
CCNc1nc(NC(C)(C)C)nc(SC)n1	inactive	inactive	30.2 µM (active) and 48.6 µM (active)		inactive	17.6 µM (active) and 39.9 µM (active)	inactive	inactive	inactive	inactive	
CCC[CH2][Sn]([Cl])([Cl])[Cl]	inactive	inactive	inactive		inactive	40.6 µM (active) and inactive	inactive	inactive	inactive	inactive	
CC(C)N1C(=O)c2ccccc2NS1(=O)=O	inactive	inactive	inactive		inactive		inactive	inactive	inactive	inactive	
O=NN1CCCCCCC1	inactive	inactive	inactive		inactive	inactive	inactive	inactive	inactive	inactive	
CCC[N+](=O)[O-]	inactive	inactive	inactive		inactive	27.8 µM (active)	inactive	inactive	inactive	inactive	
CCC12COCN1COC2	inactive	inactive	inactive		inactive	35.6 µM (active)	inactive	inactive	inactive	inactive	
Clc1ccccc1Cl	inactive	inactive	inactive	-2.27% (inactive)	inactive	inactive	inactive	inactive	inactive	inactive	
COCCl	inactive	35.7 µM (active) and inactive	56.6 µM (active) and inactive		inactive	33 µM (active) and 22.6 µM (active)	inactive	inactive	inactive	inactive	
O=S(=O)(c1ccc(Cl)cc1)c1cc(Cl)c(Cl)cc1Cl	inactive	inactive	30.6 µM (active)		inactive	251 nM (active) and 252 nM (active)	inactive	inactive	inactive	inactive	
CN(C)[C@@H]1C(=O)C(C(N)=O)=C(O)[C@@]2(O)C(=O)C3=C(O)c4c(O)cccc4[C@@](C)(O)[C@H]3C[C@@H]12	inactive	inactive	inactive	-1.09% (inactive)	31.8 µM (active) and inactive and 19.5 µM (active)	inactive					
Cc1cccc([N+](=O)[O-])c1	inactive	inactive	inactive		inactive	inactive	inactive	inactive	inactive	inactive	
O=c1ccc(=O)[nH][nH]1	inactive	inactive	inactive		inactive	inactive	inactive	inactive	inactive	inactive	
Cc1ccc(N)cc1N	inactive	inactive	inactive		30.9 µM (active) and 31.7 µM (active)	34.6 µM (active) and 31.7 µM (active)	inactive	inactive	inactive	inactive	
O=c1[nH]c2ccccc2c(=O)o1	inactive	inactive	inactive		inactive	inactive	inactive	inactive	inactive	inactive	
[N-]=[N+]=[N-]	inactive	inactive	inactive		38.6 µM (active) and inactive	24.4 µM (active) and 50.2 µM (active)	inactive	inactive	inactive	inactive	
OCCN(CCO)CCO	inactive	inactive	inactive		inactive	inactive	inactive	inactive	inactive	inactive	
O=[N+]([O-])c1ccccc1	inactive		inactive	7.19% (inactive)	16.4 µM (active) and inactive	inactive	inactive	inactive	inactive	inactive	
C#CCN(C)[C@H](C)Cc1ccccc1	inactive		inactive	-1.33% (inactive)	12.6 µM (active) and 17.4 µM (active)		inactive	inactive	inactive	inactive	

From PubChem BioAssay (Tox21)
